Assay [1] in a line: NCI Yeast Anticancer Drug Screen. Data for the rad50 strain (AID 155).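 Also: 0% = growth of vehicle-only cultures of the same strain.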 Conditions: S. cerevisiae rad50 strain growth inhibition; at 50.0 µM; active compounds read high. The procedure, abridged: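 Compounds were tested on a yeast strain with an engineered DNA damage repair alteration; the reported value is growth inhibition normalised to vehicle treatment.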
Assay [2] is described as follows: NCI Yeast Anticancer Drug Screen. Data for the mec2-1 strain (AID 157). Conditions: S. cerevisiae mec2-1 strain, at 50.0 µM, active compounds read high. The procedure, abridged: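 Compounds were applied to mec2-1 yeast cells. Their growth was then compared with that of vehicle-treated cultures to give growth inhibition.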
The nature of assay [3]: NCI Yeast Anticancer Drug Screen. Data for the sgs1 mgt1 strain (AID 161).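 Also: 0% = growth of cultures given vehicle only.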 The conditions noted are these: S. cerevisiae sgs1 mgt1 strain, at 50.0 µM, active compounds read high. The gist of the method: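 Compounds are added to genetically altered yeast, and growth is compared with cultures given vehicle alone to give percent inhibition.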
The nature of assay [4]: NCI Yeast Anticancer Drug Screen. Data for the cln2 rad14 strain (AID 165).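 Also: 0% = growth equal to vehicle treated cultures.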 The conditions noted are these: S. cerevisiae cln2 rad14 strain, at 50.0 µM, active compounds read high. The gist of the method: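 Strain: cln2 rad14 yeast, altered in cell cycle control and DNA damage repair. Read-out: growth inhibition vs vehicle.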
Assay [5] is described as follows: NCI Yeast Anticancer Drug Screen. Data for the bub3 strain (AID 167). The conditions noted are these: S. cerevisiae bub3 mutant strain, at 50.0 µM, active compounds read high. The procedure, abridged:
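Growth of a checkpoint-deficient yeast mutant is measured after compound exposure. Values represent inhibition relative to vehicle.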

A short description of assay [6]: NCI Yeast Anticancer Drug Screen. Data for the mlh1 rad18 strain (AID 175). Conditions: S. cerevisiae mlh1 rad18 strain growth inhibition; at 50.0 µM; active compounds read high. The procedure, abridged:
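A repair-deficient yeast strain is exposed to test compound, and growth is scored relative to vehicle-treated controls.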

The panel holds about 79,000 compounds, 15% with a hit somewhere; the sample as a whole holds those more often. A number with no mark means an inactive call. Active and inactive are the calls of the source. Rule as the data show it: active = growth inhibition above about 70%; inactive = the rest.

As to `CC1/C(=N\Nc2ccc([N+](=O)[O-])cc2[N+](=O)[O-])CCC2C1(C)CCC1C2(C)CCC2(C)C3CC(C)(C)CCC3(C)CCC12C` (stereo not given), the growth inhibition in assay [1] was -5.8%; in assay [2] it was -9.1%; in assay [3] it was 9.8%; in assay [4], -16.6%; in assay [5] it was 13.2%; in assay [6] it was 6.25%.
Consider `O=C1c2ccccc2C(=O)N1CCOCCOCCOCCN1C(=O)c2ccccc2C1=O`, for which the growth inhibition was 9.4% in assay [1]; -5.95% in assay [2]; -0.75% in assay [3]; -12.3% in assay [4]; -2.75% in assay [5]; -36% in assay [6].
In the case of `Cn1c(=O)c(C(c2ccccc2)c2c(O)c3ccccc3n(C)c2=O)c(O)c2ccccc21`, the growth inhibition in assay [1] was 12.1%; in assay [2] it was 6.5%; in assay [3], -19.2%; in assay [4] it was -34%; in assay [5], 2.8%; in assay [6] it was 15.8%.
For the compound `O=C(Nc1ccccc1)c1cccn1-c1ccccc1`, the growth inhibition is 2.7% in assay [1]; -13.1% in assay [2]; 12.1% in assay [3]; 13.5% in assay [4]; -19% in assay [5]; -2.95% in assay [6].
With `COC(=O)c1cc(-c2ccc3ccccc3c2)[nH]c(=O)c1C#N`, the growth inhibition in assay [1] is 34.4%; in assay [2] it was 35.2%; in assay [3] it was 65.6%; in assay [4], 46.9%; in assay [5], 23.2%; in assay [6], 67.3%.
Turning to `Cc1cc2nc(CC(C(F)(F)F)C(F)(F)F)oc2cc1C`, the growth inhibition in assay [1] is -21%; in assay [2], -13.4%; in assay [3], -13.2%; in assay [4], -4.85%; in assay [5] it was -14.4%; in assay [6], 34.9%.
For the compound `Cc1ccc(N=Nc2c(N)ccc3ccccc23)cc1`, the growth inhibition is 90.5% (active) in assay [1]; 87.2% (active) in assay [2]; 89.6% (active) in assay [3]; 84.2% (active) in assay [4]; 87% (active) in assay [5]; 86.5% (active) in assay [6].
On to `COc1cc(CCCO)ccc1O`, for which the growth inhibition is 0.85% in assay [1]; 13.8% in assay [2]; 0.25% in assay [3]; -48.1% in assay [4]; 9.1% in assay [5]; -4.1% in assay [6].
Regarding `N#CCOc1ccc(/C=C/C(=O)c2ccc(Cl)cc2)cc1`, the growth inhibition is -39.5% in assay [1]; -53.6% in assay [2]; -23.1% in assay [3]; -23.1% in assay [4]; 20.4% in assay [5]; -21.2% in assay [6].
As to `[Zn+2].c1ccc(-c2c3nc(c(-c4ccccc4)c4[n-]c(c(-c5ccccc5)c5nc(c(-c6ccccc6)c6[n-]c2c2ccccc62)-c2ccccc2-5)c2ccccc42)-c2ccccc2-3)cc1`, the growth inhibition in assay [1] is -37.5%; in assay [2], -36.4%; in assay [3] it was -32.6%; in assay [4], -6.55%; in assay [5], -23.9%; in assay [6], -36.8%.
With `CNC(=O)c1ccccc1C(=N)c1ccccc1`, the growth inhibition is -12.6% in assay [1]; -5.4% in assay [2]; -11.2% in assay [3]; -8.05% in assay [4]; -9.65% in assay [5]; -8.35% in assay [6].
As for `CSc1ccc(NC(=O)Nc2cccc(C)c2C)cc1`, the growth inhibition in assay [1] is 1.75%; in assay [2] it was 27.1%; in assay [3] it was 27.8%; in assay [4] it was -7.2%; in assay [5], 27.6%; in assay [6] it was 15.3%.
As to `Cc1cccc(NC(=O)CCl)c1C`, the growth inhibition in assay [1] was -18.1%; in assay [2], -37.6%; in assay [3], -7.65%; in assay [4] it was 11.8%; in assay [5] it was -21.9%; in assay [6], -3.7%.
For `CC=C(c1ccc(OC)cc1)c1ccc(OC)cc1`, the growth inhibition in assay [1] was 0.9%; in assay [2], -9.95%; in assay [3], 5%; in assay [4] it was -46.9%; in assay [5] it was 2.55%; in assay [6], -4.5%.
`c1ccc2oc(N3CCN(c4nc5ccccc5o4)CC3)nc2c1`: the growth inhibition in assay [1] is 4.45%; in assay [2], -0.2%; in assay [3], -9.1%; in assay [4] it was 5.85%; in assay [5] it was 12%; in assay [6], -12.2%.
With `COC(=O)C[C@H]1CCC2(OCCO2)[C@]1(C)C(=O)OC`, the growth inhibition in assay [1] is -10.7%; in assay [2], -11.6%; in assay [3] it was -11.2%; in assay [4], -23.4%; in assay [5], -6.9%; in assay [6], -27.1%.
Take `COC1OC(COC(c2ccccc2)(c2ccccc2)c2ccccc2)C2OC12` (stereo not given): the growth inhibition in assay [1] was 44.1%; in assay [2], 5.15%; in assay [3] it was 22.6%; in assay [4], 11%; in assay [5], 1.3%; in assay [6], 19.7%.
As to `O=[n+]1c2c(n([O-])c3ccccc31)CCCCC2`, the growth inhibition is 19.6% in assay [1]; -12.7% in assay [2]; -1.9% in assay [3]; -32.5% in assay [4]; -8.35% in assay [5]; -2.85% in assay [6].
Consider `CCCCCCCCCCCCCCCCCCN=C=O`, for which the growth inhibition in assay [1] is -23.6%; in assay [2], -45.8%; in assay [3] it was -17.8%; in assay [4], -10.8%; in assay [5], -31.8%; in assay [6] it was -39%.
In the case of `O=C=Nc1cc(Cl)ccc1Cl`, the growth inhibition in assay [1] was 38.5%; in assay [2], 21.8%; in assay [3] it was 17.4%; in assay [4], -24.4%; in assay [5], 7.95%; in assay [6] it was 28.9%.
For `CC(NC(=O)OCc1ccccc1)C(=O)Nc1ccc(C(=O)O)c(O)c1` (stereo not given), the growth inhibition is 5.55% in assay [1]; -5.1% in assay [2]; 11.9% in assay [3]; -9% in assay [4]; 45.1% in assay [5]; -10.8% in assay [6].
Take `CC(C)CCC(C)(C)O`: the growth inhibition in assay [1] was 45.9%; in assay [2], 1.8%; in assay [3] it was 16.1%; in assay [4], -20.7%; in assay [5], 9.95%; in assay [6] it was 34.2%.
In the case of `O=C(CNc1c(Cl)cccc1Cl)NC1C=Cc2ccc(S(=O)(=O)Nc3c(Cl)cccc3Cl)cc2C1=O` (stereo not given), the growth inhibition in assay [1] is 36.2%; in assay [2], 12.9%; in assay [3], 49%; in assay [4] it was 5.35%; in assay [5] it was 19%; in assay [6], 22%.
In the case of `OC1CC2COCC2CC1O` (stereo not given), the growth inhibition in assay [1] was 22.6%; in assay [2], 1.7%; in assay [3], 11.1%; in assay [4], 6.9%; in assay [5] it was 4.4%; in assay [6], 10%.
For the compound `CC/C=N/NC(=O)OCC`, the growth inhibition in assay [1] was -9.8%; in assay [2], -4.85%; in assay [3] it was -13.9%; in assay [4] it was 1.1%; in assay [5], -3.3%; in assay [6], -6.85%.
Regarding `O=C(Cc1ccccn1)c1cccnc1`, the growth inhibition in assay [1] is -1.15%; in assay [2], -9.7%; in assay [3], -4.75%; in assay [4] it was -27.2%; in assay [5], -17%; in assay [6], -4.25%.
Take `O=C(O)c1ccccc1CC(Cc1ccc2c(c1)CCC2)C(=O)O` (stereo not given): the growth inhibition in assay [1] was -7.55%; in assay [2], -2.25%; in assay [3], -37%; in assay [4] it was -5.15%; in assay [5], -17.6%; in assay [6], -6%.
For `COc1cc(=O)n2c3ccccc3n(C)c2c1C#N`, the growth inhibition in assay [1] is -9.75%; in assay [2], -16.9%; in assay [3], -0.95%; in assay [4], -0.25%; in assay [5], -4.35%; in assay [6], 41.8%.
Take `COC(=O)c1c(-c2ccccc2)cc2c3cc(-c4ccccc4)c(C(=O)OC)n3c3ccccc3n12`: the growth inhibition was -2.35% in assay [1]; -4.55% in assay [2]; -31.5% in assay [3]; -23.9% in assay [4]; -1.95% in assay [5]; -10.6% in assay [6].
On to `c1ccc2c(c1)ccc1ccc3ocnc3c12`, for which the growth inhibition is 6.45% in assay [1]; -0.95% in assay [2]; -3.15% in assay [3]; -6.6% in assay [4]; 9.15% in assay [5]; 10% in assay [6].
For the compound `CN(C)CCCN1CCC2(CCC(C(C)(C)C)CC2)CC1`, the growth inhibition in assay [1] is 40%; in assay [2], -16.1%; in assay [3] it was -0.3%; in assay [4], -19.1%; in assay [5] it was -31.2%; in assay [6], 49.8%.
For `O=C=Nc1ccccc1[N+](=O)[O-]`, the growth inhibition in assay [1] was -4.25%; in assay [2], -28%; in assay [3] it was -15.8%; in assay [4], -65.5%; in assay [5], -0.55%; in assay [6], -9.2%.
Turning to `OC(CC(O)(C(F)(F)F)C(F)(F)F)c1cccs1` (stereo not given), the growth inhibition is -1.95% in assay [1]; 13.6% in assay [2]; 4.6% in assay [3]; 51.5% in assay [4]; -5.45% in assay [5]; 12.9% in assay [6].
Regarding `CC(=O)Nc1cc(-c2ccccc2)cc(-c2ccccc2)c1`, the growth inhibition in assay [1] is 11.6%; in assay [2], 0.4%; in assay [3], -2.55%; in assay [4], 1.5%; in assay [5], 10.7%; in assay [6], 22.4%.
For `CC(C)(C)OC(=O)N1CCc2c([nH]oc2=O)C1`, the growth inhibition in assay [1] is -1.25%; in assay [2], -8.55%; in assay [3], -3.5%; in assay [4], -17.6%; in assay [5], 10.6%; in assay [6], -3.8%.
As to `O=C(Nc1nccs1)Nc1ccc(Cl)cc1[N+](=O)[O-]`, the growth inhibition in assay [1] is 0.1%; in assay [2], 33.6%; in assay [3], 34.6%; in assay [4] it was -6.95%; in assay [5], 24.8%; in assay [6], 34.4%.
Take `Cc1c(C2CCSc3ccccc3N2)sc2ccccc12` (stereo not given): the growth inhibition in assay [1] is -17.2%; in assay [2] it was -27.4%; in assay [3] it was 11.3%; in assay [4], 14.6%; in assay [5], 4.65%; in assay [6] it was 7.2%.
For `CC(C)(C)CNC(=S)Nc1ccccc1`, the growth inhibition was 3.45% in assay [1]; 2.6% in assay [2]; 3.4% in assay [3]; 3.55% in assay [4]; -2.05% in assay [5]; 10% in assay [6].
Consider `COc1cc(C)c([N+](=O)[O-])cc1[N+](=O)[O-]`, for which the growth inhibition is 4.15% in assay [1]; 8.2% in assay [2]; 9.65% in assay [3]; -2.35% in assay [4]; -10.1% in assay [5]; 1% in assay [6].
As to `CCCCCCCCCCCC[N+]12CC[N+](C)(CC1)CC2`, the growth inhibition in assay [1] is 16.2%; in assay [2], -24.4%; in assay [3], -10.7%; in assay [4], -49%; in assay [5], -27.6%; in assay [6] it was -15.6%.

The values are drawn from PubChem BioAssay (NCI).
